Source: PubChem
An excerpt weighted towards active compounds, which were near 4% of everything screened.
Mtb bLac sens – beta-lactam sensitization of Mtb H37Rv, H37Rv | M. tuberculosis H37Rv growth with meropenem, percent inhibition | inhibition, % at 25 µM | actives 0.27% (n = 330,000); call rule not given here;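 note: growth measured after seven days incubation then overnight dye step; 0% = bacteria only wells and 100% = bacteria with antibiotic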
Mtb UGM inh – M. tuberculosis UGM enzyme inhibitors, primary screen, biochemical, fluorescence polarization, single point. UDP-galactopyranose mutase (Mycobacterium tuberculosis (strain ATCC 25618 / H37Rv)), …. purified UGM, fluorescence polarization probe displacement. inhibition, % at 10 µM. actives 0.06% (n = 320,000). AID 504406, 2011; in the data active = inhibition above about 10%, passing the limit was not always enough; inconclusive = no clear call, values can overlap the other calls
GDH-TPI inh – GDH-TPI coupling enzyme inhibitors, primary screen, artefact control for M. tuberculosis FBA inhibitor project, biochemical, absorbance, full deck; AID 588335, 2011; inhibition, % at 4.8 µM; actives 1.2% (n = 360,000); GDH-TPI coupled enzyme counterscreen, NADH absorbance; in the data active = inhibition above about 30%;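 note: 0% = DMSO wells and 100% = wells lacking the enzyme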
RecA splice inh – Mtb RecA intein splicing inhibitors, primary screen, biochemical, fluorescence, HTS. cell-free RecA intein splicing. inhibition, % (concentration not given with the values). AID 2221, 2009. actives 0.75% (n = 290,000); in the data active = inhibition above about 30%; inconclusive = no clear call, values can overlap the other calls;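 note: 0% = vehicle wells and 100% = reference inhibitor control wells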
Rv3671c inh – Rv3671c serine protease inhibitors, primary screen, biochemical, fluorescence polarization, M. tuberculosis H37Rv. inhibition, % at 5.96 µM. actives 0.048% (n = 320,000); in the data active = inhibition above about 38%;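 note: extracellular domain of Rv3671c used as enzyme; 0% = enzyme with DMSO and 100% = no enzyme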
Mtb FBA inh – Mtb FBA enzyme inhibitors, primary screen, biochemical, fluorescence, strain H37Rv | Fructose-bisphosphate aldolase (Mycobacterium tuberculosis (strain ATCC 25618 / H37Rv)), … | purified M. tuberculosis FBA, fluorescence read-out | inhibition, % at 1 µM | actives 2.3% (n = 360,000); in the data active = inhibition above about 27%;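 note: 0% = vehicle and 100% = reference inhibitor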
Target sequence (P9WQA3 whole entry, looked up): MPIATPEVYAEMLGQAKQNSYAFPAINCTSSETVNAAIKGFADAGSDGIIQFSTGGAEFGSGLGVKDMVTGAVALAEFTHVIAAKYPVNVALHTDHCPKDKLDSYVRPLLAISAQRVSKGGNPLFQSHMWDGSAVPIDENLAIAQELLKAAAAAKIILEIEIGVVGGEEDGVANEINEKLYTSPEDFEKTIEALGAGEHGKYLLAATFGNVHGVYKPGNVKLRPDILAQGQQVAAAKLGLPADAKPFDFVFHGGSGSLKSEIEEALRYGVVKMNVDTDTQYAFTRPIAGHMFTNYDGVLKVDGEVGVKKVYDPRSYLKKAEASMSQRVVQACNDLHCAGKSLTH
An asterisk follows results filed as active; i = inactive; ? = inconclusive; · = not tested or not shown; + = active, no number.

SMILES	Mtb bLac sens	Mtb UGM inh	GDH-TPI inh	RecA splice inh	Rv3671c inh	Mtb FBA inh
Cc1nc2ccccc2c(N)c1C(=O)/C=C/c1ccccc1	-4	2	37*	-1	-7	1
O=C1NC(=Nc2cccc(O)c2)S/C1=C\c1cccc([N+](=O)[O-])c1	3	0	32*	0	-8	-3
CC1(C)CC(N2CCN(Cc3ccccc3)CC2)=CC(=[N+]2CCCCC2)C1	-13	-3	64*	0	-1	0
COCc1cc(=O)n2[nH]c(C)c(-c3ccc(Cl)cc3)c2n1	·	·	8	·	·	135*
O=C(c1ccc(Oc2ccc(C(F)(F)F)cn2)cc1)N1CCN(c2ccccc2)CC1	60	1	15	4	4	0
O=C(COC(=O)c1cncc(Br)c1)Nc1ccc(F)c(F)c1F	·	·	-8	·	·	-1
CCCCn1c(N)c(N(CC(C)C)C(=O)CC2OC(=O)c3ccccc32)c(=O)[nH]c1=O (stereo unspecified)	-5	-2	-1	0	3	2
CC(=O)c1ccc(N2CCN(C(=O)C(=O)c3c(C)[nH]c4ccccc34)CC2)cc1	33	-2	34*	-2	-2	-4
O=C(/C=C/c1ccco1)Nc1scc(-c2ccccc2)c1C(=O)O	9	4	66*	2	-5	2
CC(C)N(C(=O)CN1CCN(C(=O)C2COc3ccccc3O2)CC1)C(C)C (stereo unspecified)	5	0	-3	·	6	0
COc1ccc(/C=N/Nc2nc(=O)[nH]nc2C)cc1OC	-11	0	48*	0	7	3
Nc1nn2cc(-c3ccc(Br)cc3)nc2c2ccccc12	5	4	8	9	-23	146*
CO/N=C/C1CCN(c2ncc(C(F)(F)F)cc2Cl)C1=O (stereo unspecified)	-7	-2	-4	1	-11	-2
COCCCn1c(=N)c(C(=O)NCC2CCCO2)cc2c(=O)n3ccccc3nc21 (stereo unspecified)	-4	-1	14	i	10	+
CCc1ccc(CN(C)C(=O)c2cc(=O)c3ccccc3o2)cc1	1	4	-16	·	-4	-2
CC(=O)c1ccc(Sc2nnnn2-c2ccccc2)c([N+](=O)[O-])c1	98	2	11	31*	1	-2
O=C(C=Cc1ccc2c(c1)OCO2)C1CC1	·	·	36*	·	·	1
CCN(CC)CCOC(=O)/C=C/c1ccccc1	1	1	3	0	4	0
CCN=c1scc(-c2ccco2)n1/N=C/c1ccc(OC)c(O)c1	98	-1	32*	3	8	-1
Cc1cc(Br)c(NC(=O)CN2CCCC2)c(Br)c1	·	·	-5	1	·	2
COc1ccc2nc3ccccc3nc2c1NC(=O)c1ccc(Cl)cc1Cl	-2	37*	5	-29	5	0
CC(=O)Nc1ccc2c(COC(=O)[C@H](C)N3C(=O)C4CCCCC4C3=O)cc(=O)oc2c1 (stereo partly specified)	-1	0	32*	-1	4	+
O=[N+]([O-])c1ccc(O)c(C=NNc2ccc(S(=O)(=O)O)cc2)c1	·	·	52*	·	·	-9
Cc1cc(=O)oc2c(C(=O)/C=C/c3ccccc3)c(O)ccc12	59	-2	2	-5	3	8
CC(Oc1ccc2cc(-c3ccccc3)c(=O)oc2c1)C(=O)NCC1CCC(C(=O)O)CC1 (stereo unspecified)	5	6	36*	-6	-5	+
SMILES	Mtb bLac sens	Mtb UGM inh	GDH-TPI inh	RecA splice inh	Rv3671c inh	Mtb FBA inh
O=C1C(=O)c2cccc3cccc1c23	-4	-2	-4	25	-26	-1
CCOC(=O)c1cc2c(=O)n3ccccc3nc2n(C(C)C)c1=NC(=O)c1ccncc1	24	-2	9	-198	3	123*
CC(=O)Nc1sc2c(c1-c1nc3ccccc3s1)CCN(C(C)C)C2	97	-3	33*	·	5	8
COc1cc2ccccc2cc1C(=O)N/N=C/c1cccs1	·	·	35*	·	·	4
O=C1NC(=Nc2cccc(O)c2)S/C1=C\c1cccnc1	-1	1	27	1	-5	-3
COc1ccc2nc3oc(C(=O)N4CCN(c5ccccc5F)CC4)cc3cc2c1	-4	2	6	2	-5	7
Cc1ccccc1C(=O)N1CCC2CC1c1cc(Cl)ccc12 (stereo unspecified)	·	·	2	·	·	0
O=C(N/N=C/c1ccc(OC(=O)c2ccccc2)cc1)c1cccnc1	-3	-1	0	23	-5	+
O=C(/C=C\Nc1ccc(S(=O)(=O)Nc2ncccn2)cc1)c1cccc2ccccc12	-1	-5	55*	-2	0	4
C/C(CC(=O)N1CCN(C=O)CC1)=N\NC(=O)c1ccc(Cl)cc1	5	1	6	3	-11	2
Nc1nc(Nc2cccc(F)c2)nc(N2CCOCC2)c1[N+](=O)[O-]	-4	2	37*	1	8	-2
O=C(NCCCN1CCc2ccccc2C1)Nc1ccc(Br)cc1	2	-1	6	4	1	4
Cn1c(=O)n(C)c2cc(N3CCOCC3)c(NC(=O)c3cccc(Cl)c3)cc21	6	0	-3	2	2	-5
CCc1cccc(NC(=O)CCCn2c(=O)[nH]c3ccsc3c2=O)c1	-2	1	0	1	0	-2
Cn1c(/C=C/c2ccc(Cl)cc2)nc2ccccc2c1=O	·	2	37*	-69	-9	0
COc1cc(/C=N/Nc2nc3c(c(=O)n(C)c(=O)n3C)n2Cc2ccccc2)ccc1OC(=O)c1ccco1	-1	2	33*	-3	-22	1
COc1cc(/C=N/N=C/c2cc(OC)c(O)c(OC)c2)cc(OC)c1O	-1	-1	35*	-3	-11	-4
COC(=O)Cc1c(C)[nH]n(-c2cc(Cl)cc(Cl)c2)c1=O	4	-1	8	40*	-43	-3
COc1ccc(NC(=O)CCC(=O)Nc2ccc3nc(N4CCOCC4)cc(C)c3c2)c(OC)c1	3	-2	-5	1	-4	14
COCCCN1C(=O)C(=O)/C(=C(/O)c2ccc(OCC(C)C)cc2C)C1c1cccnc1 (stereo unspecified)	2	-1	44*	-2	-2	0
O=C(Nc1nccs1)c1sc2cc(Cl)ccc2c1Cl	80	3	34*	-6	-11	-4
Cc1nc(NC(=O)c2cc3ccccc3o2)sc1C	-8	-1	31*	·	4	-1
